Screening data as filed in PubChem.
Hits are enriched below; roughly 3.5% of the tested compounds scored in any of these assays.
TWEAK Fn14 block: inhibitors of TWEAK-Fn14 interaction signaling; TWEAK-stimulated Fn14 reporter cells, luciferase luminescence, 8 h; inhibition, % at 10 µM; 360,000 compounds, 2% hits; in the data active = inhibition above about 50%
PPC-1+TRAIL kill: PPC-1 cancer cell killing with TRAIL present | PPC-1 cells + TRAIL, ATPLite viability luminescence | cell killing (% activity), % at 4 µM or 5 µM | 220,000 compounds, 0.41% hits;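 active = cell killing above 50% in the first pass at 4 µM, then a duplicate retest at 5 µM averaging 50% or more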;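 note: plate controls were cells with TRAIL plus DMSO for no effect and medium-only wells lacking cells for full effect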
HSP90 inh: HSP90 refolding inhibition in rabbit reticulocyte lysate | 290,000 compounds, 0.91% hits | luciferase refolding luminescence, 3 h | AID 1789 | inhibition, % at 5.6 µM;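 active = inhibition above the screen-wide mean plus 3 SD, computed separately per campaign, cut at about 16% in these data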;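 note: 0% = DMSO wells and 100% = 60 µM geldanamycin wells; inhibitors lower the luminescence because luciferase stays unfolded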
Platelet DG rel: platelet dense granule release activity. human platelet-rich plasma, SFLLRN dense granule ATP release, luminescence. inhibition, %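 (compounds screened at 7.5 µM in platelet-rich plasma)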. 300,000 compounds, 0.22% hits. AID 1663;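 active = mean replicate score, as percent of positive control, at or above 50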
TROY signal inh: TROY signaling inhibition. Q293 LMP1-TROYcd NF-kB luciferase reporter, 4 h. inhibition, % at 10 µM. 360,000 compounds, 0.98% hits. AID 1347056;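 active = compounds whose plate-normalised and pattern-corrected inhibition of the luciferase reporter signal at the single screening dose is 50% or more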
TRAIL sens C8: sensitizes caspase-8 expressing cells to TRAIL | 360,000 compounds, 1% hits | AID 624354 | NB7+C8 cells + TRAIL, ATPlite viability luminescence | inhibition (viability loss, TRAIL sensitization), % at 10 µM;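 active = compounds causing at least 50% loss of cell viability in the single-dose screen, relative to plate controls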
HSP90 confirm: HSP90 inhibition, confirmation assay; rabbit reticulocyte lysate, luciferase refolding luminescence, 3 h; AID 1846; shares compounds with HSP90 inh; inhibition, % at 5.9 µM; 2,300 compounds, 64% hits; in the data active = inhibition above about 18%;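 note: 0% = vehicle wells and 100% = reference inhibitor wells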
luciferase ctr: counter-screen for HSP90 inhibitors: inhibitors of firefly luciferase | shares compounds with HSP90 inh | purified native firefly luciferase, luminescence | inhibition, % at 5.9 µM | 2,300 compounds, 48% hits;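 active = inhibition above the mean inhibition of all tested sample wells plus 3 SD, cut at about 10% in these data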;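 note: 0% = DMSO with luciferase and 100% = wells lacking luciferase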
Target sequence (P08659 whole entry, looked up): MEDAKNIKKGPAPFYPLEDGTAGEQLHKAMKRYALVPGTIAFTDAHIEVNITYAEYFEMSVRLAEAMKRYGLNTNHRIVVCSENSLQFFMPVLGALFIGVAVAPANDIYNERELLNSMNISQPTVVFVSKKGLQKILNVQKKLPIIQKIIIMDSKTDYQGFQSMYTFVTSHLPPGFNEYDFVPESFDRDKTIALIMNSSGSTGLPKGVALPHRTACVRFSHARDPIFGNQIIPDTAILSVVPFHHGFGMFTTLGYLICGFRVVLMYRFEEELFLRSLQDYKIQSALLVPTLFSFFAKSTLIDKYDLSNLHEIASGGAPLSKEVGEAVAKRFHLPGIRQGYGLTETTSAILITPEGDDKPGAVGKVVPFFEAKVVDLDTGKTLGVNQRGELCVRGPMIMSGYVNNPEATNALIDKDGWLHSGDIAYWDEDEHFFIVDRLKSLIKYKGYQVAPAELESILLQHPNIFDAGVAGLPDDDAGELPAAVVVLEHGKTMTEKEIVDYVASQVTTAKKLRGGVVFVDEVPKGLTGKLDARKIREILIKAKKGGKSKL
Starred values were filed as active, the others as inactive; . = no result shown.

SMILES	TWEAK Fn14 block	PPC-1+TRAIL kill	HSP90 inh	Platelet DG rel	TROY signal inh	TRAIL sens C8	HSP90 confirm	luciferase ctr
COc1ccc(C(=O)Nc2cnc(NC(=O)c3cccs3)cc2C)cc1	20	.	4	21	-22	7	.	.
Clc1ccc(-c2nnc(NC3=NCCCCC3)o2)cc1	93*	48	45*	22	66*	47	71*	68*
CN(C(=O)CSc1nnc(-c2ccccc2)o1)c1c(N)n(Cc2ccccc2)c(=O)[nH]c1=O	13	17	19*	-1	-14	-6	-3	-1
COc1ccc(NC(=O)CN(C)C(=O)CN2C(=O)NC3(CCCC3)C2=O)cc1	-1	.	.	9	0	-27	.	.
COc1cccc(/C=N/n2c(C3CCCCC3)n[nH]c2=S)c1OC	-6	.	3	4	-12	-9	.	.
O=C1CCN(c2ccc([N+](=O)[O-])cc2F)CC1	-2	18	34*	4	16	-6	-5	-8
Cc1[nH][nH]c(=O)c1C(c1ccc(-c2ccc(Cl)c(Cl)c2)o1)c1c(C)[nH][nH]c1=O	43	20	18*	0	9	-13	0	0
COc1cc(C(=O)N2CCN(C)C(C)C2)ccc1OC1CCN(C(C)=O)CC1 (stereo not drawn)	-1	.	-3	-3	-25	-32	.	.
COc1ccc(NC(=O)c2noc3c2CCC3)cc1	58*	-6	27*	19	-20	30	20*	31*
N/C(=N\OC(=O)c1ccc([N+](=O)[O-])cc1Cl)c1ccccn1	94*	.	67*	43	67*	88*	61*	90*
Cc1cc(C)c2nc(-n3nc(C)cc3N)cc(C)c2c1	-21	-8	1	0	-39	10	.	.
CCOc1ccc(CN2CCN(Cc3cc4ccccc4o3)CC2CCO)cc1 (stereo not drawn)	15	.	61*	-5	-5	-8	2	-2
CC1(C)CC(=O)C(C=NCC(N)=O)=C(O)C1	3	11	3	-1	5	3	.	.
CC(C)Sc1nc(SCC(=O)NCc2ccco2)c2c3c(sc2n1)COC(C)(C)C3	79*	12	21*	-1	79*	11	36*	1
COc1ccc2nc(NC(=O)c3ccoc3C)sc2c1	59*	9	22*	91*	-6	39	41*	30*
Nc1cccc(-c2nc3ccccc3[nH]2)c1	2	23	5	1	-36	18	.	.
CN(C)/C=N/C(=S)Nc1ccc(Cl)cc1Cl	-20	14	-3	-5	-63	-4	.	.
CC(=O)c1ccccc1-c1csc2ncnc(Sc3nnnn3C)c12	33	.	.	.	-11	-3	.	.
Cc1ccc(S(=O)(=O)NCc2ccncc2)cc1C	26	33	30*	-7	-2	29	-1	-4
COC(=O)[C@H](C)NC(=O)Nc1ccc(S(N)(=O)=O)cc1	1	0	0	-4	12	-15	.	.
COc1ccccc1OCC(=O)Nc1ccccn1	34	41	70*	27	-16	26	20*	3
CN(C)c1ccc(C(=S)Nc2ccccc2)cc1	95*	35	57*	2	82*	43	65*	-5
COc1cc(CNC(=O)c2cccc(COc3ccc(Cl)cc3)c2)cc(OC)c1	23	22	16	2	-1	6	.	.
CC(C)(C)CC(=O)O/N=C(\N)c1ccccn1	61*	25	21*	14	0	36	35*	22*
